PubChem BioAssay AID1508600 (Functional Genomics Laboratory (NCATS/FGL), 2020)
Hit rate of the full screen: of about 53,000 sequences, about 3,700 (7%) were called active. This excerpt belongs to a sample that is enriched for actives. A number with no mark means an inactive call.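 The calls were made as follows: active = gene knockdowns whose robust z-score for IL-1 alpha signal is at least 2 or at most -2, so actives lie on both sides; inactive = the rest.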

Experiment: Components of the Cytosolic LPS Sensing Pathway: Gene Identification via Genome-wide siRNA Screen;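 also: robust z of the log signal after scaling to non-targeting control siRNA wells of the plate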
Details: RAW264.7 macrophages, IL-1a HTRF, actives lie on both sides, screened at 100 nM (by protocol), cells primed 5 h with Pam3CSK4 first
Summary of the method: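 Cells (RAW264.7, 1×10^4 per well) were transfected with siRNA at 100 nM and cultured 48h at 37 degrees C. Pam3CSK4 was added for 5 hours; LipidA transfection followed for 24 hour. IL-1a was then measured by HTRF.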

Sequence	z-score
GUGGGAUUCCAGUAGAAAUTT against Olfr1116	0.559
GGAGAUGAAGUGGACAGACTT against Anapc13	1.02
GCCUGAAUUUGUAAGCAGUTT against Fgf1	0.0666
GCUCUGCUGUGUUAUAUGGTT against C330011M18Rik	0.144
CGAAUAUGGUAUUCACUCATT against Skint4	0.157
CCACGCUACCUUCAAGAGATT against Clec14a	0.946
GGGCUAUGUUCGAAGUAAATT against Kbtbd3	-0.848
CCUUAGGUACUCUAAGGAATT against D1Pas1	-0.109
GCUGGAUAUUUCUAAGUAUTT against A26c3	1.9
GCCAAGGGUUUGAAAGCCATT against Tpm1	-0.949
CCCACUUUGAAAAAGACUCTT against Mei4	2.5 (active)
CGUGACUCUGCUUUAACUCTT against Col27a1	-2.27 (active)
GGCCAUUAAAUUUAUCAACTT against Aldh3a1	1.61
GAAGCGAUGCUCAGAUCCATT against Serpina1d	0.136
GCUGAACUGUCUCAGCUCATT against Tmem81	2.06 (active)
GCUGAAUACAACGUGAGAUTT against Tdh	-4.05 (active)
CCAGACAGAAGGGUUAGCUTT against Mrps36	-2.03 (active)
GGAAGGGUAAAUUUAGAAGTT against Arrdc3	2.83 (active)
GGAGGUGAACCAUAGAGAGTT against Csrnp2	1.12
GGCUGUGGUAUUUUUGGUUTT against Vopp1	2.15 (active)
GGGAAAGUUUCUGCAUUCUTT against Lce1d	2.07 (active)
GGUUUACCAGGAAAAUUGATT against Txnrd3	-1.09
GGUACCAAUUGAAGAUAUATT against Ncoa7	2.2 (active)

Sequence	z-score
GGAGGAGAAAACAGGAAUUTT against H2-Eb1	-0.03
GCCAGUUUAAGUCUCUCCATT against Tmem168	-2.37 (active)
CGGUGUACGAGUUAGAGAATT against Crybb3	1.75
GGAUUUGUCAUCCACUUCUTT against Sez6	-1.79
GGUACCAUAUCUGUGAACATT against Nrxn3	-1.25
GGAACUUUUUAAGAUGCGUTT against Ranbp1	-0.36
GGAGAUGCUCAUUUUGAUUTT against Mmp8	1.76
GCCGCUAACUAAAGUCAAATT against Aloxe3	1.15
CGCAAACAAACCUUAACAGTT against Maneal	2.21 (active)
CCGUUCCAUCAUUAAGACCTT against Tssk2	0.359
GGUGAACUGUAAUGGCUUCTT against Smyd2	-0.209
GGAUGCUGACAAAAAUAUCTT against Iars	0.447
GCUCUGUUCACCUACCCGATT against Anapc16	0.264
GGGUGACAGGGCAUGAGAATT against Macroh2a3	0.611
GGAUGUUGAUUUUCAUGGUTT against Grpel2	1.13
GGUUUGAAAUGAAACUUCATT against Nedd4l	-0.0699
CCAAGUAAGGACUAUAGAGTT against Gpatch2	-1.02
CCGGAAAUUUUCUUUGCCCTT against Sec23ip	-1.12
GGAAAUGUGGAAUACACCGTT against Prl7a2	1.39
GGUCAAGGAGAUCACCUUCTT against Comp	-1.27
GGCCUUGAUGGUGAAGAUGTT against Vstm4	-1.79
GCCCUUUCAUCAAUAAUGUTT against Slc12a7	-0.113
GGAACUCACGCACAUAUUUTT against Net1	-0.483

Sequence	z-score
GGCAAUGAGAAAGUUACUCTT against Olfr1102	1.65
GCAACAUCGUAUGUUAAUGTT against Slc9a4	0.0571
GCUAUGGGAUAUGAGCUGATT against Antkmt	-0.75
GGGACUUCCUUAUUGGAACTT against A830019P07Rik	1.23
CGUCUAUCUUGGAUUACUATT against Dll1	2.11 (active)
GGAUUCUGAAAUCAGUGCUTT against Capn8	1.52
GGACACUGUACAGAAGCUGTT against Asb18	-2.31 (active)
GGUUAUCAAGAUUGCAUGUTT against Olfr853	-0.646
GGUGGUCUACUUCACCGCATT against Slc6a20a	0.466
GGCUCCAAUAAAGUGCCUUTT against Elf3	1.46
GGAGAUUUCUUCCAUGGUCTT against Hspa2	0.445
GCCUGAUUCAGAGUAUAAATT against Col14a1	-1.24
GCAGGCUCUGCAUGAAGCATT against Alpl	-0.213
CCUUCUACCUCACCUUACGTT against Tmem186	-1.23
CCAAGAUAGUCCCUAUCCCTT against Scamp3	0.346
GGAUGUUCUACUGCUACACTT against Dtwd1	-0.706
GAUAAUGGUCACUAAAUCUTT against Vmn1r4	-1.65
GUGGACAUCCUCUCUGUCATT against Tmem54	-2.23 (active)
GCCACGUCUAAGUAUCAUUTT against Col6a1	-0.377
GCUGGAGAUCUAAAAACAGTT against Mphosph10	1.54
GGAAAGCUUCAAAAUGGUGTT against Foxj2	-1.26
GGCCAGAUAGCAAAACAGCTT against Mpst	0.897
GUGUGCUAUGAGCAAUGCCTT against Sprr2a1	-1.34
